From PubChem BioAssay
SARS PLP yeast = blocks SARS-CoV papain-like protease in a yeast assay. S. cerevisiae expressing SARS-CoV PLpro, growth rescue. Potency, µM (titrated, usually from 32.9 µM), hits mostly activators. hit rate 0.19% among 330,000. AID 485353; further: nearly all actives have a fitted effect of over 55% in size
Shiga inhibitor = inhibitors of Shiga toxin in Vero cells; hit rate 9.2% among 290,000; Vero cells, Shiga toxin protein synthesis inhibition reporter; AID 2315; inhibition, % at 38.7 µM; in the data active means inhibition mostly above about 28%, no sharp cut-off; inactive means mostly below about 43%
Pf growth 48h = P. falciparum growth inhibition at 48 hours (one generation) | P. falciparum luciferase growth in erythrocytes, 48 h | Potency, µM (top dose mostly 28.7 µM), usual class: inhibitors | hit rate 5.9% among 310,000 | AID 504832; active means well fitted inhibition curve with a large enough effect; inconclusive means small, poorly fitted or top-dose-only effect, or another doubt; inactive means no such curve, though single readings can be large or run the other way
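Read-out is firefly luciferase luminescence from an integrated reporter in P. falciparum, so falling signal marks reduced parasite growth. Infected erythrocytes were at 2% hematocrit and 0.1% parasitemia (final) in Albumax-supplemented RPMI 1640.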
CHX counter = affects cycloheximide protein synthesis inhibition readout, counter-screen | cell reporter, cycloheximide protein synthesis inhibition counterscreen | max response, % | hit rate 12% among 300,000 | AID 2314; in the data active means max response mostly above about 13%, no sharp cut-off; inactive means mostly below about 14%; further: read at 38.3 µM for the half of the compounds with a filed dose
NS1 inh = blocks influenza NS1 protein function; Potency, µM (highest dose often 46.1 µM); hit rate 0.4% among 270,000; AID 2326; further: actives are rising curves; nearly all actives have a fitted effect of over 50% in size
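A cell-based growth assay was used: compounds that relieve NS1-induced slow growth of budding yeast raise OD600. Assay medium was yeast nitrogen base with ammonium sulphate and -URA supplement, pH 6.0, with 2% galactose.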
Pf growth 96h = inhibits malaria parasite growth, 96 h; P. falciparum luciferase reporter growth, 96 h; Potency, µM (top dose mostly 28.7 µM), most hits filed as inhibitors; hit rate 6.9% among 320,000; active means well fitted inhibition curve with a large enough effect; inconclusive means small, poorly fitted or top-dose-only effect, or another doubt; inactive means no such curve, though single readings can be large or run the other way
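Two-generation exposure (96 h) targets delayed-death phenotype. Reporter parasites carrying integrated firefly luciferase, in red cells at 2% hematocrit and 0.05% parasitemia final, kept at 37 C, 5% CO2; luminescence loss indicates inhibition.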
Each line names hits and unclear results; the compound was inactive in the other large screens. Rows were chosen to be rich in hits. Some 21% of all compounds tested hit in one or more screens of this group. Unless noted, the call rests on the fitted dose curve.

Cc1ccc(OCC(=O)Nc2ccccc2N2CCCC2)c(C)c1	Pf growth 48h 12µM
Cc1nn(-c2ccc(N3CCCCC3)nn2)c(C)c1CCC(=O)Nc1ccc(F)c(F)c1	Shiga inhibitor 103, CHX counter 60, NS1 inh inconclusive
CC(C)CCOc1ccc(N)cc1	Shiga inhibitor 23.8, CHX counter 12.3 (no result: SARS PLP yeast, Pf growth 48h, NS1 inh, Pf growth 96h)
COc1ccc(CCNC(=O)CCSCc2ccccc2F)cc1OC	Pf growth 48h inconclusive
CC(NC(=O)Cc1cc(F)cc(F)c1)C(=O)NC(C(=O)OC(C)(C)C)c1ccccc1 (stereo not given)	none (no result: SARS PLP yeast, Pf growth 48h, NS1 inh, Pf growth 96h)
O=C(NCc1cccs1)c1noc2c1CCCCC2	Shiga inhibitor 53.7, CHX counter 23.0, Pf growth 96h inconclusive
Cc1nc(SCc2nc3ccccc3[nH]2)c2oc3ccc(Br)cc3c2n1	none (no result: Shiga inhibitor, Pf growth 48h, CHX counter, NS1 inh, Pf growth 96h)
CCN(CC)c1nc2c(c(=O)[nH]c(=O)n2C)n1CCOc1ccccc1	Pf growth 96h 0.657µM (no result: Shiga inhibitor)
CCc1ccc(OCC(=O)NC(=S)Nc2ccc(F)cc2)c(Br)c1	none
c1ccc(-c2nc3ccccc3s2)nc1	Shiga inhibitor 76, CHX counter 61
COc1ccc(OC)c(-c2cc(C(=O)Nc3c(C)nn(Cc4ccccc4)c3C)no2)c1	Pf growth 48h 13µM, Pf growth 96h inconclusive
COc1ccc(NC(=S)NC(NC(=O)/C=C/c2ccccc2)C(Cl)(Cl)Cl)cc1 (stereo not given)	Pf growth 48h inconclusive, Pf growth 96h 2.33µM
CN(Cc1cn(C)nc1-c1cccc(Cl)c1)CC1CCCCO1 (stereo not given)	Pf growth 96h 10µM
Cc1cc(NC(=O)CC2CCCC2)ccc1Br	Shiga inhibitor 62, CHX counter 26
O=C(C1=C[C@H](c2csc3ccccc23)C[C@H](OCCCCO)O1)N1CCN(Cc2ccc3c(c2)OCO3)CC1	Pf growth 48h 2.3µM, Pf growth 96h 1.5µM
N/C(=N\O)c1ccc([N+](=O)[O-])s1	Pf growth 48h inconclusive, Pf growth 96h inconclusive
O=C(COC(=O)Cc1ccccc1)Nc1ccc(Cl)cn1	none (no result: NS1 inh)
C/C(NC(=O)c1cccc(F)c1)=C1/C(=O)C[C@@H]2[C@H]1C2(C)C	none (no result: Pf growth 48h)
CCC(C)NS(=O)(=O)c1ccc(S(=O)(=O)N(CC(=O)Nc2ccccc2)CC2CCCO2)cc1 (stereo not given)	none (no result: Pf growth 96h)
Cc1cc(-c2nnc(CCC(=O)NCc3cccc(C(F)(F)F)c3)o2)no1	CHX counter 21, Pf growth 96h inconclusive
Cc1ccc(C2=Nc3ccccc3NC(C)(c3ccc(C)o3)C2)o1 (stereo not given)	Shiga inhibitor 82, Pf growth 48h inconclusive, CHX counter 60, Pf growth 96h inconclusive
O=C(NCc1ccccn1)c1ccc(OC2CCN(Cc3ccc(CO)o3)CC2)cc1	none
CCCC1S/C(=N/N=C/c2ccc(OC)cc2)N(Cc2ccc(OC)cc2)C1=O (stereo not given)	Pf growth 48h inconclusive, Pf growth 96h 10.4µM
Cc1cc(C)n(C(=O)CNC(=O)c2cccc(Cl)c2)n1	none
COc1cc(NC(=O)c2cc(-c3cccs3)on2)cc(OC)c1OC	none
CCOC(=O)C/C(C)=N\Nc1nc(-c2ccccc2)cs1	none (no result: NS1 inh)
COCCCNc1oc(-c2ccccc2Cl)nc1C#N	CHX counter 15.5
CN(/N=C/c1ccc(Cl)cc1Cl)c1ncc(Cl)cc1C(F)(F)F	Pf growth 48h inconclusive
Cc1cc([N+](=O)[O-])ccc1NC(=O)CSc1nnc(C)n1C	Pf growth 96h inconclusive
COc1cccc(NC(=O)NC2(C(F)(F)F)Oc3ccccc3O2)c1	Shiga inhibitor 65.9, Pf growth 48h inconclusive, CHX counter 44.5
COc1ccccc1N=Cc1c(C)c(C#N)c2[nH]c3ccccc3n2c1=O	CHX counter 18
CC(C)NC(=O)c1cc2c(s1)CCCC2	Shiga inhibitor 44, CHX counter 18
Cc1ccc(-c2cc(-c3n[nH]c(=S)n3C)c3ccccc3n2)cc1	Pf growth 48h inconclusive, Pf growth 96h inconclusive (no result: NS1 inh)
CCOc1ccc(C(=O)/C=C/Nc2ccc(S(=O)(=O)Nc3onc(C)c3C)cc2)cc1	Shiga inhibitor 85, CHX counter 20
CCOC(=O)C1CCN(C(=O)C2COc3ccccc3O2)CC1 (stereo not given)	none
COc1ccc(CN2CCC(n3nccc3NC(=O)c3ccc4c(c3)OCO4)CC2)cc1C	Pf growth 48h 12µM
COc1ccc(OC)c(C(C(=O)NC2CCCCC2)N(Cc2ccco2)C(=O)c2ccccn2)c1 (stereo not given)	none
CCN1CCn2c3c(c4cc(Cl)ccc42)CCCC31 (stereo not given)	Pf growth 48h inconclusive
COc1ccc(NC(=O)CCl)cn1	Pf growth 48h 8.3µM, Pf growth 96h 10µM
O=C1NC(=S)S/C1=C\c1coc2ccc(O)cc2c1=O	Pf growth 96h inconclusive
COc1ccc(NC(=O)CN2CCN(CC(=O)Nc3ccc(F)cc3)CC2)c(OC)c1	Pf growth 96h inconclusive
Cc1noc(NS(=O)(=O)c2ccc(NC(=O)/C=C/c3ccc(Br)cc3)cc2)c1C	Pf growth 96h inconclusive
CCOC(=O)c1cccc(-c2c(-c3ccccc3)ncc3cc(OC)c(OC)cc23)c1	Pf growth 48h inconclusive, Pf growth 96h inconclusive (no result: Shiga inhibitor, CHX counter, NS1 inh)
O=C(O)CCNc1ccc2c(c1)OCCO2	Shiga inhibitor 73, CHX counter 42, NS1 inh inconclusive, Pf growth 96h inconclusive
Cc1ccc(NC(=O)c2ccc(Nc3ccccc3F)nc2)cc1	CHX counter 40.2, Pf growth 96h 5.86µM
Cc1ccc(C(=O)NC(=S)Nc2ccc(NC(=O)c3cccs3)cc2)cc1[N+](=O)[O-]	Pf growth 96h 9.28µM
CCCC(=O)Nc1ccc2oc(-c3cncc(Br)c3)nc2c1	Shiga inhibitor 57.7, CHX counter 47.5, Pf growth 96h inconclusive
Nc1n[nH]c(N)c1N=Nc1ccc2c(c1)OCO2	Shiga inhibitor 96.9, CHX counter 35.9
O=C(Nc1nccs1)c1cccc(S(=O)(=O)N2CCOCC2)c1	Pf growth 96h inconclusive
O=C(CC1C(=O)NCCN1Cc1cccc(C(F)(F)F)c1)NCCc1cnccn1 (stereo not given)	Pf growth 96h 2.1µM
O=C(c1cc(COc2ccc(F)cc2Cl)on1)N1CCCC(c2ccccc2)C1 (stereo not given)	Pf growth 48h inconclusive
Cc1ccc(N=c2sc(C)c(C)n2C)cc1	Shiga inhibitor 80, CHX counter 70
Cc1ccc(S(=O)(=O)Nc2ccc(Br)cc2/C=N/n2cnnc2)cc1	Pf growth 96h 3.7µM
Cc1ccc(CN2CC(C(=O)N3CC(C)CC(C)C3)CC2=O)cc1 (stereo not given)	Pf growth 48h inconclusive (no result: Shiga inhibitor, CHX counter, NS1 inh)
COc1cc(/C=C2\C=CC(=O)O2)cc(OC)c1	CHX counter 18 (no result: Pf growth 48h)
CC(C)CN1CCN(Cc2cn(C)c3ccccc23)CC1CCO (stereo not given)	Pf growth 96h inconclusive
